# IMPase cell inh: qHTS Assay for Identifying the Cell-Membrane Permeable IMPase Inhibitors; Inositol monophosphatase 1 (Rattus norvegicus), P97697; CHO-M1 cells, IP1 accumulation, HTRF TR-FRET ratio; inhibition (IP1 accumulation), % at 46.1 µM; 120,000 tested, under 10 active; active = well fitted curve in the direction sought with a large enough effect in the signal ratio, not every such curve was filed as active; inconclusive = small, poorly fitted or top-dose-only effect, or a change in a side signal; inactive = no such curve, though single readings can be large or run the other way; the % refers to the signal ratio;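 also: cells stimulated with carbachol in lithium chloride buffer; plate controls were DMSO basal wells for no effect and reference inhibitor wells for full effect; higher means more IMPase inhibition seen as more IP1 and lower FRET ratio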
# Target sequence (P97697 whole entry, looked up): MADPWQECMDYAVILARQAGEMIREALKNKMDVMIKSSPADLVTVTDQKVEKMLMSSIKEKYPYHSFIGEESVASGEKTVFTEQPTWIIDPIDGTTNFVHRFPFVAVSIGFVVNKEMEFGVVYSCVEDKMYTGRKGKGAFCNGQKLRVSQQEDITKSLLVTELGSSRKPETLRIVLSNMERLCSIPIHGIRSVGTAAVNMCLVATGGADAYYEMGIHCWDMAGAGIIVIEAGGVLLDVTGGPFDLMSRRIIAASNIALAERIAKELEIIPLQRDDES
#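 CHO-M1 cells (CHO stably expressing M1 receptor), compound up to 46 uM final, stimulated with carbachol (50 uM as added) in buffer with 50mM LiCl, pH 7.4, 30 min at 37C. Cytosolic IP1 read by TR-FRET; AC50 from Hill fits.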
# ALDH1A1 block: qHTS Assay for Inhibitors of Aldehyde Dehydrogenase 1 (ALDH1A1); Aldehyde dehydrogenase 1A1 (Homo sapiens), P00352; actives 7.3% (n = 220,000); AID 1030, 2008; Purified ALDH1A1, NADH fluorescence, propionaldehyde substrate; Potency, µM (doses to about 75.3 µM), inactives show at the top dose activity, negative = inhibition, actives largely listed as inhibitors;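 also: potency is read from the fitted curve at half-maximal effect; plate controls were no enzyme wells and a reference inhibitor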
# HPGD inh: qHTS Assay for Inhibitors of HPGD (15-Hydroxyprostaglandin Dehydrogenase); purified HPGD, NADH fluorescence kinetic, PGE2 substrate; Potency, µM, for inactives: at the top dose activity change, negative = inhibition, usual class: inhibitors; actives 4.3% (n = 150,000); also: potency is read from the fitted curve at half-maximal effect
#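 20 nM HPGD preincubated 15 min at room temperature with compound in 50 mM Tris-HCl pH 8, 0.01% Tween 20. Started with 1 mM NAD+ and 30 uM prostaglandin E2; NADH fluorescence (360/450 nm) read 5 times over 30-s intervals, last minus first.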
# Starred values were filed as active, the others as inactive; ? = inconclusive; . = no result given; [ ] = remark or other dose. Only some compounds are listed: those with a hit (about 9% of all), similar ones and a draw of the others. Unless noted, calls follow the shape of the dose curve; as a rule, active = well fitted inhibition curve with a large enough effect (not every such curve was filed as active); inconclusive = small, poorly fitted or top-dose-only effect, or another doubt; inactive = no such curve, though single readings can be large or run the other way. Unless noted, % is scaled to controls: 0 for no effect and ±100 for the full control effect.
SMILES,IMPase cell inh,ALDH1A1 block,HPGD inh
CCOC(=O)Nc1nc(-c2ccccc2)c(C)s1,.,?,-20%
COc1ccc(NC(=O)[C@@H](NC(=O)c2ccccc2)C(C)C)cc1S(=O)(=O)N1CCCCC1,.,-5%,-18%
Cc1ccc(S(=O)(=O)Nc2nc3c(s2)C(=O)CC(C)(C)C3)cc1,.,32µM*,.
c1ccc2c(c1)CCCN2Cc1nnnn1C1CCCC1,2,-5%,1%
O=C(COC(=O)/C=C/c1ccc(Br)o1)Nc1ccccc1F,.,14µM*,.
CCOC(=O)c1ccc(NC(=O)CSc2nc3c(c(=O)n2-c2ccccc2OC)SCC3)cc1,16,-13%,-12%
CCNC(=O)CN(c1ccc(CC)cc1)S(C)(=O)=O,-3,5%,-10%
O=C(c1ccncc1)N1CCC[C@@]2(CCN(Cc3ccncc3)C2)C1,.,22µM*,-13%
CC(=O)Nc1ccccc1C(=O)C(=O)Nc1ccc(C(=O)NCC2CCCO2)cc1 (stereo not drawn),.,-3%,.
CC(C)NC(=O)COC(=O)c1cc(F)c(F)cc1Cl,3,1%,?
CC(=O)c1cccc(NC(=O)Cn2cnc3c2c(=O)n(C)c(=O)n3C)c1,-7,.,.
Cc1cccc(/C(N)=N/OC(=O)CCc2ccccc2)c1,8,-8%,.
CC1CC(C)CN(C(=O)COC(=O)CCc2nc3ccccc3c(=O)[nH]2)C1 (stereo not drawn),.,3.5µM*,-9%
O=C1C(=O)N(CCCN2CCOCC2)C(c2cccs2)/C1=C(/O)c1ccc2c(c1)OCO2 (stereo not drawn),-6[1.84 µM],-4%,-10%
O=C(CSc1nnc(Cc2cccs2)n1-c1ccccc1)Nc1ccc2c(c1)OCCO2,2,7.9µM*,-10%
O=C(CSc1ncnc2ccccc12)Nc1ccc2c(c1)OCCO2,.,-3%,.
O=C(N/N=C/c1ccncc1)c1cccc(NC(=O)c2ccccc2Cl)c1,.,13µM*,-16%
CN=c1scc(C)n1/N=C/c1ccc(O)c(O)c1O,?,3.2µM*,7.1µM*
COc1cc(C(=O)NCCc2ccc(S(N)(=O)=O)cc2)cc(OC)c1OC,5,12%,.
CC(=O)Nc1nnc(CSCc2ccccc2F)s1,.,0%,.
COc1ccc(/C=N/OCC(=O)N2CCCC2)c(OC)c1,.,-15%,.
Cc1cccc2nc(Cn3c(=O)n(CCCC(=O)NCc4ccco4)c(=O)c4ccccc43)cc(=O)n12,.,20µM*,28µM*
CN(C)S(=O)(=O)c1ccc(C(=O)Nc2ccc(S(=O)(=O)NC3=NCCCCC3)cc2)cc1,-6,?,-31%
CNCc1sccc1C,.,3%,.
CC1CC(C)CN(C(=O)Cn2c(=O)n(CCCCC(=O)NCc3ccco3)c(=O)c3ccccc32)C1 (stereo not drawn),-5,-4%,-8%
SMILES,IMPase cell inh,ALDH1A1 block,HPGD inh
CC(=O)Nc1ccc(N=Nc2ccccc2)cc1,.,5%,-11%
CCN1CCN(c2ccc([N+](=O)[O-])c(Sc3nc4ccccc4[nH]3)c2)CC1,13,3%,.
COc1ccc(Cl)cc1C1CC(=O)Nc2cc3c(cc21)OCCO3 (stereo not drawn),5,.,.
CC(C)c1ccc(OCc2nc(-c3ccccn3)no2)c(Br)c1,3,-9%,?
Cc1cc(SCNC(=O)c2ccccc2)ncn1,?,?,-9%
Nc1nc(N)c(N=Nc2ccc(C(=O)O)c(O)c2)c(N)n1,.,-7%[13.5 µM],?
COc1ccc(CC(=O)N2CCCc3ccccc32)cc1OC,7,?,-4%
COC(=O)c1ccccc1Nc1cc(C)nc2nc(C)nn12,.,22%,1µM*
c1ccc(-c2ccc(C3CCCN3)cc2)cc1 (stereo not drawn),.,0%,.
CC1=CCC2CC1C2(C)C (stereo not drawn),.,-16%,-1%
Cc1ccc(C(=O)COC(=O)CCC(=O)Nc2ccc(Oc3cc(C)ccc3C(C)C)cc2)cc1,2,.,.
COc1cccc(NC(=O)NC(C)C2CC3CCC2C3)c1 (stereo not drawn),.,5µM*,.
O=C(/C(=N\Nc1ccc([N+](=O)[O-])cc1)Sc1nnnn1-c1ccccc1)c1ccccc1,.,3.2µM*,-11%
Cc1c(C(=O)OC2CCCC2)[nH]c2c1C(=O)CC(c1ccc(Cl)cc1)C2 (stereo not drawn),15,.,.
O=C(CSCc1c(Cl)cccc1Cl)NCC1CCCO1 (stereo not drawn),1,?,5µM*
CC1CN(Cc2ccccn2)CCC1=O (stereo not drawn),.,6%,-1%
CSC1=C(C#N)C(c2ccccc2Cl)C(C(=O)c2cccs2)C(O)(C(F)(F)F)N1 (stereo not drawn),.,-8%,2%

# Compound activity (PubChem BioAssay)
